# According to PubChem BioAssay AID1347426 (Functional Genomics Laboratory (NCATS/FGL), 2020):
# The whole screen tested about 31,000 sequences, of which about 1,400 (4.5%) were called active.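 How the source made its calls: active means median seed-adjusted z-score above 1 or below -1; inactive means the rest.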 Many of the other results were omitted from the sample, so actives are more common in it than they were.
# Test: Novel Modifiers of Survival Motor Neuron (SMN) Protein: Gene Identification via Genome-wide siRNA Screen;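 further: luminescence tracks full-length SMN protein made from the SMN2 reporter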
# Settings: HEK293T SMN2-luciferase reporter, siRNA knockdown, 72 h; actives lie on both sides
# Summary of the method: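 HEK293T cells stably carrying an SMN2 promoter/splicing cassette–luciferase reporter were reverse-transfected with 1 pmol siRNA per well (druggable-genome library, 3 siRNAs per gene) and grown 72 h at 37 °C. Luminescence, normalized to negative-control siRNA and log10-transformed, was scored as MAD.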
row,Sequence,median seed-adjusted z-score
1,GGAACUCUUUGCUGAAUUUTT against THOC4,-1.54 (active)
2,CCACUAAAGGAUCAACGUATT against PHKB,-0.142 (inactive)
3,GAGAGACUCAAGAACGUGATT against ARCN1,-1.25 (active)
4,GAAGGAUCUCAAACUCGAATT against NECAB1,0.0268 (inactive)
5,CAAUGUGGUGUAUAAUACATT against VNN2,-0.583 (inactive)
6,CCUCGGAAGAGAUCACUAUTT against POU2F1,0.317 (inactive)
7,AGAUGAAUCUGGAAUCGGUTT against LCN1,0.0607 (inactive)
8,GGAUCCCUAUGUUCGGAAATT against AP2B1,-0.214 (inactive)
9,GAAUCUACAGGAAACGAGATT against SETD8,-1.52 (active)
10,CAAGAGCACCGGUAAGGAATT against HSPA2,-0.0343 (inactive)
11,CAAUCUAACUUUUCGGACATT against CLCA2,0.669 (inactive)
12,GAAUCAAUAUAAUCUAGCATT against UBE2Q2,0.146 (inactive)
13,AGAUGUUCUUAAGACCAAATT against PACSIN2,0.73 (inactive)
14,CAUGAUACAGGGAAUAAAATT against ZNF619,-0.536 (inactive)
15,CGUGUAUUCUUUCACUAAUTT against MFSD1,-0.0833 (inactive)
16,GGAUACUUCAGGACUAGAATT against PNN,1.29 (active)
17,AGCUGACCGAGUUCCUGCATT against GAL3ST1,0.263 (inactive)
18,GGACAUCGAAAAGUUAGUATT against MX2,-0.0346 (inactive)
19,GGAGUUUCCAGAUCUCAAATT against LGR6,0.237 (inactive)
20,GGGUGUAAAAUGCACGUUUTT against CLDN16,-0.868 (inactive)
21,CCCUGAACAUACCUACUGATT against BRS3,0.224 (inactive)
22,CAGAAGUUGUGCAAUCCAATT against ADAM32,1.75 (active)

row,Sequence,median seed-adjusted z-score
1,GCCUCUCAGAGAACUACGATT against LRRC33,-0.194 (inactive)
2,GAACAACACCAACAUAAGATT against SMOC1,0.0453 (inactive)
3,GCUCUAAGGUUACGGAAGATT against MCOLN2,-0.0234 (inactive)
4,GCACGUUUGAGUACGAAUATT against SFPQ,-1.15 (active)
5,CGAAGGCCUUGUGAACAGATT against FOSL1,-0.431 (inactive)
6,CCCUCCUCGUGGAACCAUATT against NEURL2,1.39 (active)
7,GGUGUUUGAUAUUCGAAUUTT against USP40,0.00437 (inactive)
8,GGGUUAAUGUUGAGGAAUUTT against NME7,-0.331 (inactive)
9,GUAGGACUCUCAUUCGGGATT against CCND1,-0.912 (inactive)
10,GACCAAAAGUGGAACUCCATT against PTPN23,-0.0473 (inactive)
11,GGAGCCUAUCAUAACCUUATT against ZNF484,0.2 (inactive)
12,CAGUGGAUAUCAAGCUUAATT against OPA1,-0.182 (inactive)
13,GUCCUGAAGUCACUCCGAUTT against FUT10,-0.629 (inactive)
14,AUACAGAUCUAAUAGAGUUTT against NAT1,-0.0665 (inactive)
15,CACUCACACCAACCUGUGATT against GNG13,-0.516 (inactive)
16,CACCCGCGCUCAUGAGAAATT against KLC2,0.0706 (inactive)
17,CGACAAUGCGGUCAACCUUTT against CD28,-0.993 (inactive)
18,GCUUAUGGUUGAUCAGUUATT against RNF7,-1.18 (active)
19,GCAGGUACAUCUCGCCUGATT against ENO1,0.0766 (inactive)
20,GGGAGUCUUUCUUCGGGAATT against ABCG1,-0.609 (inactive)
21,CCUCGUCCGUAGUCUCCUUTT against ADRB1,1.06 (active)
22,CAGUACUACGUGAAACUGATT against BAT1,-1.49 (active)

row,Sequence,median seed-adjusted z-score
1,CGAUGUUGAAGUUACACCATT against ATP13A4,-1.09 (active)
2,CUGUAGAACUAGUCCUUAUTT against PRKRIR,0 (inactive)
3,GUUUGAGUGUGACACCUGUTT against ZNF71,-0.0193 (inactive)
4,GAAGUAUGAAGAAGAAGUATT against KRT83,1.15 (active)
5,AAAGAAUGCGUGCUUUUAATT against RABGGTA,-0.0601 (inactive)
6,GGACGGUCGUGAUGGAUAATT against SAFB2,0.0394 (inactive)
7,CCAUCAACAUCGCCCUGAATT against PLOD1,0.481 (inactive)
8,GCUCAGCAUUGUCUGCAAATT against RNASE6,0.832 (inactive)
9,CAACCUUCCUCGGACUAAUTT against SLC26A2,-1.25 (active)
10,GCGACCCUGUUAUUCUGUATT against TM9SF1,0.14 (inactive)
11,GAAUGUCAUCCGUAUUUCATT against AKR1C3,-0.00538 (inactive)
12,GGCUUUGAAUUCAAUCUAUTT against GPR149,-0.186 (inactive)
13,GGAUUUUUGAUUUUCCGAATT against TUBAL3,1.05 (active)
14,GGAUCGCUGUCUCUAACUUTT against RRM1,-5.51 (active)
15,ACAGCAUUGUCAUUAGACATT against UBR5,0.114 (inactive)
16,GAAAGAAGAAUAUACUGAUTT against RBBP6,-0.212 (inactive)
17,AGAUAAGCAUGGUGCCCAATT against BPI,0 (inactive)
18,GAACUUACCUUCAACUACATT against NSD1,-0.372 (inactive)
19,CGUCUAAUGCUGCUCCACATT against AGPAT1,-1.38 (active)
20,AGGCAAAGACGGAACAACATT against TRIM69,0.214 (inactive)
21,GGCGGCAAGACGUAAGGAATT against SEMA3B,0.000251 (inactive)
22,GGCUGUACAUCUGGACCAATT against NFKBIE,-0.452 (inactive)

row,Sequence,median seed-adjusted z-score
1,GGAGGAAGGUCUCAACGUATT against TCFL5,1.52 (active)
2,CCAUCAACACUGAAUUGCATT against SEC22B,-0.106 (inactive)
3,GAUUAUUGAGCAUAAGAUUTT against ZNF277,-0.0374 (inactive)
4,ACCUGAUGGUGGGCGCAAATT against MYBPC3,0.304 (inactive)
5,AGGUUUCAGUGGUUUGGAUTT against COL1A1,0 (inactive)
6,GCCUUGCUGUUAAAGGGCATT against PARP2,-0.366 (inactive)
7,GCCUCUAUUUGAUAAGCGATT against NAP1L1,0.263 (inactive)
8,GGAUCAUACUAGAAGACUATT against TREM1,0 (inactive)
9,AGUCUGUUGGUGCACAAAATT against MDM2,0.258 (inactive)
10,CCGCUAAUGUUCAAGGACATT against UNC5B,-0.0207 (inactive)
11,GGAUGACAUGUCUAGCAUUTT against NXF1,-4.46 (active)
12,GACCGUUUAAUGAAGCUUUTT against SPTLC2,0 (inactive)
13,GGUGCUGAAUGUGGAGUAATT against DNAJC3,0.502 (inactive)
14,CCAUAUUAAUGUCCAUGAUTT against PCDHB7,0.365 (inactive)
15,GGGAAAAAGUUCUUGCGUATT against USP12,0.121 (inactive)
16,CCCUCCAUGGAAUAGAAUATT against FCER1A,-0.0293 (inactive)
17,GCACCAGCCUUAACCCUCATT against RAB1B,1.55 (active)
18,GCUCGGCAUCUGUUGGUUATT against SIRT3,-0.341 (inactive)
19,GCGGAAAAGCUGUAUCUAUTT against POLR3E,-0.55 (inactive)
20,CUAUACUCUUCGCUCCUAUTT against SIGMAR1,-1.4 (active)
21,GUAUGGACACCAUUAGUAATT against DTX3L,0.0785 (inactive)
22,GAAUGCAAGAUUUUCGAUUTT against USH2A,0.0673 (inactive)

row,Sequence,median seed-adjusted z-score
1,GGAUGAUAAUGCUAAUCCATT against PPP1R3A,-0.241 (inactive)
2,CAUUCAGCUUGUCACGUCATT against THOC4,-1.54 (active)
3,GUGCAUGUAUGAAGCCGAATT against NDUFB10,-0.39 (inactive)
4,GGAUCUGGUUCAACUUGGATT against FUT3,0.11 (inactive)
5,GAAUAUUGCAAUAGACUUATT against ZNF678,0.172 (inactive)
6,CGAACGACAGUUCCACAAATT against PDE6A,1.25 (active)
7,GCAUCUUCACCAAAGUCAUTT against RHEBL1,-0.268 (inactive)
8,UGCUAGUCCUGGGAACAGATT against PPM1J,-0.901 (inactive)
9,GAAUAUCGGCAGAGAGAUATT against RNF12,0.29 (inactive)
10,UGUGGAUCUGCUUACCAAATT against ZFAND2B,0 (inactive)
11,CCAUCGUCAACAUACGGAATT against TRIT1,0.794 (inactive)
12,GAUAAUUCCAUGACAUUAUTT against CYP39A1,0.196 (inactive)
13,GCAAGGUUCCUAGCGUGUATT against VCAM1,0.19 (inactive)
14,CAUUCGUCGUAACUUUACATT against MIPEP,-0.169 (inactive)
15,GGAUUAAGCCCUUCGAAGATT against SOCS5,0.312 (inactive)
16,CCUUGACCAUGAAAAAGAATT against ZNF704,-0.15 (inactive)
17,CUGUCCAUAGUGUCAUUAATT against GALNT1,-0.164 (inactive)
18,GAAAGCAACUGACACUCUUTT against ATP2C2,-0.302 (inactive)
19,ACCGAGAGAUGGUAUAUGATT against SUPT4H1,-1.01 (active)
20,CUCCACUGCUUUUCCAAGATT against DBX2,0.244 (inactive)
21,CGGCUGUGGUGAACCAGUATT against INHBB,-0.522 (inactive)
